Screens: PubChem BioAssay, National Center for Advancing Translational Sciences (NCATS)
Most compounds without a hit are left out; they make up all but 3.9% or so of the library.
VDR inh = inhibitors of human vitamin D receptor | P11473 | VDR-SRC2-3 peptide fluorescence polarization, 2 h | Potency, µM, for the others: max response, negative = inhibition, hits mostly inhibitors | 400,000 tested, 0.93% active | AID 504847; also: % is scaled to controls: 0 for no effect and ±100 for the full control effect
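Inhibition of the VDR/SRC2-3 peptide interaction is quantified by fluorescence polarization. Compounds (23 nl, pintool) incubate with the reagents for 2 hours at ambient room temperature.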
Tb PFK block = blocks T. brucei phosphofructokinase; O15648; T. brucei PFK, ADP-Glo luminescence; Potency, µM (top dose mostly 57.5 µM), for inactives: top-dose activity, negative = inhibition, hits mostly inhibitors; 330,000 tested, 0.17% active; AID 485367;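 also: 0% = uninhibited 1x PFK enzyme wells and -100% = no-enzyme wells; nearly all actives have a fitted effect of over 60% in size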
Target sequence (O15648 whole entry, looked up): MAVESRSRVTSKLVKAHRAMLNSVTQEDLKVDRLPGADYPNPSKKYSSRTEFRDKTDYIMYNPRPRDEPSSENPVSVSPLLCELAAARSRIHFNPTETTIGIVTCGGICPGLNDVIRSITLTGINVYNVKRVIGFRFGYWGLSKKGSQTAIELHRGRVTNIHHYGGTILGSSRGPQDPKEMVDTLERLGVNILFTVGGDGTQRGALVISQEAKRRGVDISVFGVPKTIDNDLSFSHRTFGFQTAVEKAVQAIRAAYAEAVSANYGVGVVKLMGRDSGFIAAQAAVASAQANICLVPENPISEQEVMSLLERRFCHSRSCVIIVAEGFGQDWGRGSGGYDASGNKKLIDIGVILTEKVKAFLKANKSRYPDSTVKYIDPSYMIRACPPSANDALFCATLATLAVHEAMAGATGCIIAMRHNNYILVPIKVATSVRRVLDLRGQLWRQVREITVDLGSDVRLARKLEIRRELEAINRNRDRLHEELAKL
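Luminescent ADP detection (ADP-Glo, two-step: ATP depletion then ADP-to-ATP conversion for luciferase) reported PFK activity after 45 min room-temperature reaction of 1.25 nM enzyme with 0.5 mM F6P and 0.1 mM ATP at pH 8.0.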
BRCA1 expr act = activators of BRCA1 expression; MCF7-BRCA1-FFLuc reporter, luminescence, 48 h; response scale: scaled: vehicle 0%, 10 µM genistein 100%; Potency, µM (doses to about 46.1 µM), for inactives: at the top dose activation, most hits filed as activators; 380,000 tested, 1.1% active; AID 624202; also: nearly all actives have a fitted effect of over 80% in size
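Cells: MCF7-BRCA1-FFLuc, 2000/well. Exposure: 48 h, 37 °C, 5% CO2. Read: luminescence, 15 min post-substrate. Controls: genistein 10 microM (maximal activation), DMSO (neutral).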
PLK1 PBD inh = PLK1 (human) polo-box domain binding inhibition. 360,000 tested, 2.8% active. Potency, µM, for the others: max response, negative = inhibition, hits mostly inhibitors. Plk1 PBD binding of FITC phosphopeptide, fluorescence polarization; also: series mostly up to about 57 µM; % is scaled to controls: 0 for no effect and ±100 for the full control effect; nearly all actives have a fitted effect of over 65% in size
The depositor's hits bear a star; ? = inconclusive; / = not tested or not shown; [ ] = remark or other dose. Calls follow the shape of the dose curve; as a rule, active = well fitted curve in the direction sought with a large enough effect; inconclusive = small, poorly fitted or top-dose-only effect, or another doubt; inactive = no such curve, though single readings can be large; an effect the other way counts as inactive or inconclusive. Potency is read from the fitted curve at half-maximal effect.

SMILES	VDR inh	Tb PFK block	BRCA1 expr act	PLK1 PBD inh
O=C(CCl)NC(Cc1ccccc1)C(=O)OCC(=O)c1ccc(-c2ccccc2)cc1 (centres undefined)	-0.7%	/	-8.7%	0.6%
CC(C)NC(=O)COC(=O)CNC(=O)c1cc(Cl)cc([N+](=O)[O-])c1	-21.6%	-1.5%	-0.7%	29.9µM*
CCc1ccc(/C=C2\SC(=S)N(CCCC(=O)Nc3ccccc3C(=O)O)C2=O)cc1	?	-8.1%	-40.2%	21.2µM*
c1csc(-c2noc(COc3ccc4c(c3)CCCC4)n2)c1	6.9%	6.7%	3.98µM*	0.1%
O=C(Nc1ccccc1C(F)(F)F)C1(S(=O)(=O)c2ccc(Cl)cc2)CC1	-4.9%	/	/	/
Cc1ccc(CCNC(=O)c2ccc(CS(=O)(=O)c3ccc(Br)cc3)o2)cc1	-16.1%	/	/	/
O=C(Nc1ccc(F)c(Cl)c1)Nc1ccc(Cl)cn1	?	-13.3%	-9.3%	15µM*
CC1CC(=O)c2c(cc3c(-c4c(O)cc(O)c5c(O)c6c(cc45)OC(C)CC6=O)c(O)cc(O)c3c2O)O1 (centres undefined)	?	-1.7%	-60.6%	26.7µM*
CCN1CCN(Cc2c(O)ccc3c(=O)c(Oc4ccccc4Cl)c(C(F)(F)F)oc23)CC1	-3.3%	/	-0.5%	/
CC(=O)NCCNc1ncnc2ccc(-c3ccccc3C)cc12	44.7µM*	/	/	/
COc1ccc(NC(=O)c2oc3ccccc3c2NC(=O)c2cc(=O)c3c(C)cc(C)cc3o2)cc1	8.5%	/	/	/
O=C(Nc1nnc(COc2ccc(Cl)cc2)s1)c1cccs1	-13.8%	-3.3%	11.0%	2.67µM*
CC1CCCCC1NC(=O)/C(C#N)=C/c1ccc2c(c1)OCCO2 (centres undefined)	-18.6%	-5.0%	-30.4%	26.7µM*
CC(C)CCNC(=O)C1CCC(Cn2c(=O)c3sccc3n(CC(=O)NC(C)C)c2=O)CC1 (centres undefined)	-4.5%	/	/	/
O=C(Cn1c(=O)nc(-c2ccccc2)c2ccccc21)NCCc1ccccc1	13.8%	/	/	/
O=C(Nc1ccc2ccccc2n1)c1ccccc1Cl	-5.5%	-12.5%	85.2%	-10.5%
Cc1ccccc1-c1ccc2ncnc(N3CCNCC3)c2c1	50.1µM*	/	/	/
CCCN(C/C=C/I)C1CCc2cccc(O)c2C1 (centres undefined)	-0.8%	/	/	/
N#Cc1ccc2c(c1)N(CCCN1CCC(O)CC1)c1ccccc1S2	-0.8%	/	/	/
COc1ccc(N2CCN(CCCNC(=O)c3ccc4nc(Cc5ccccc5)oc4c3)CC2)cc1	-1.6%	/	/	/
O=C(Cn1cc(COc2ccccc2C(F)(F)F)nn1)c1ccc(O)cc1	?	/	-1.6%	21.2µM*
CN1C(=O)c2ccccc2C(C(=O)O)C1c1cccc(F)c1 (centres undefined)	4.4%	1.6%	-2.0%	29.9µM*
O=C(OC1CCCCC1=O)c1cccc(S(=O)(=O)N2CCOCC2)c1 (centres undefined)	0.3%	-11.0%	-2.2%	-10.1%
CCNC(=O)C1(C)CCCN1C(=O)c1ccc(C#N)cc1 (centres undefined)	/	/	3.9%	-1.9%
CN(C)c1ccc(NC(=O)CN2CCc3ccccc3C2)cc1	5.0%	-0.9%	11.2µM*	-5.1%
SMILES	VDR inh	Tb PFK block	BRCA1 expr act	PLK1 PBD inh
O=C(O)c1ccccc1NC(c1ccccc1)c1ccc2cccnc2c1O (centres undefined)	35.5µM*	/	-84.7%	0.597µM*
C[C@@H]1CN([C@@H](C)CO)C(=O)CCCn2nncc2CO[C@H]1CN(C)C(=O)Nc1ccc2c(c1)OCO2	/	/	14.9%	7.3%
O=C1CCc2cc(-c3csc(-c4ccc(O)cc4)n3)ccc2N1	/	/	3.7%	/
Cc1ccc(S(=O)(=O)Nc2nc3ccccc3nc2Nc2cccc(S(=O)(=O)N3CCCC3)c2)cc1	12.6%	0.1%	-51.2%	26.7µM*
O=C(COC(=O)CSc1ccc([N+](=O)[O-])cc1)NC1CCCCCCC1	?	-9.5%	-10.5%	23.8µM*
CCc1c(C)sc(NC(=O)/C=C/C(=O)O)c1C(N)=O	-7.6%	7.7%	-0.8%	-15.7%
COc1ccc(C2NN=C(c3ccc(C)cc3)S2)cc1OC (centres undefined)	-8.3%	13.9%	?	23.8µM*
CCc1ccc(-n2c(CSc3nnnn3-c3ccccc3)nc3ccccc3c2=O)cc1	-20.8%	1.5%	-34.4%	5.97µM*
CN1CCN(c2nc(-c3ccccn3)nc3ccccc23)CC1	-5.7%	-0.8%	-68.0%	3.0%
O=C(COC(=O)c1cncc(Br)c1)NC1CC1	-21.2%	-3.8%	9.7%	-6.8%
COc1cccc(F)c1C(C[N+](=O)[O-])c1c(N)n(C)c(=O)n(C)c1=O (centres undefined)	79.4µM*	21.1%	-82.2%	-1.8%
Cc1ncc(C[n+]2ccc(C)c(C)c2)c(N)n1	-3.4%	4.7%	0.0%	-4.7%
Cc1ccc(C(=O)NNS(=O)(=O)c2ccccc2[N+](=O)[O-])cc1	-2.2%	-2.2%	18.1%	26.7µM*
Cc1ccc(Sc2c(C)nn(C(C)(C)C)c2OC(=O)CC(C)C)cc1	-5.7%	/	/	/
COc1ccc(Br)cc1CNc1ccc2[nH]c(=O)[nH]c2c1	15.7%	-7.6%	-8.3%	-5.2%
Cc1c(-c2ccccc2)n[nH]c1C(=O)NN	-9.1%	-9.7%	?	0.0%
CCCN(C(=O)COC(=O)c1nc2nccc(C)n2n1)C1CCS(=O)(=O)C1 (centres undefined)	?	/	0.0%	23.8µM*
COc1ccc2[nH]c3c(c2c1)CCN1C(=O)C(CC(=O)NCc2ccco2)C[C@H](C(=O)N2CCOCC2)[C@@]31C (some centres undefined)	-12.4%	-4.0%	3.9%	-7.5%
CCC(C(=O)Nc1ccc2c(c1)OCCO2)n1nnc2ccccc2c1=O (centres undefined)	-0.7%	0.7%	10µM*	-0.4%
Cc1cccc(OCc2nc(C#N)c(NCCN(C)C)o2)c1	-15.2%	3.1%	18.8%	-2.6%
COc1ccc(Br)cc1CNc1ccc(O)cc1	25.1µM*	-4.8%	-47.0%	29.9µM*
COc1ccc(-c2nc(-c3cccnc3)no2)cc1OC	6.2%	0.6%	?	-6.7%
Cc1ccc(N(Cc2cc3ccc(C)cc3[nH]c2=O)C(=O)c2ccco2)cc1	?	4.9%	0.0%	26.7µM*
Cn1c(CCNC(=O)c2ccco2)nc2cc(NC(=O)COc3ccc(Cl)cc3)ccc21	-3.0%	/	/	/
COc1ccc(S(=O)(=O)N2C[C@@H](O)COC[C@@H]3O[C@H](CC(=O)NCCCN4CCOCC4)CC[C@H]32)cc1	/	/	/	-10.7%
CC1CCN(S(=O)(=O)c2cc(C(=O)NCc3ccc(N(C)C)cc3)n(C)c2)CC1	-3.2%	/	-24.0%	/
COc1ccc2[nH]c3c(c2c1)CCN1C(=O)C(CC(=O)NCCc2ccccn2)C[C@H](C(=O)N2CCOCC2)[C@@]31CCC1CCCC1 (some centres undefined)	?	-1.8%	-15.2%	29.9µM*
CCOc1ccc(-c2csc(/C(C#N)=C\c3ccc(O)c([N+](=O)[O-])c3)n2)cc1	-1.7%	-2.9%	-69.1%	18.9µM*
CCOC(=O)c1sc(N2C(=O)C(O)=C(C(=O)c3ccco3)C2c2cccc([N+](=O)[O-])c2)nc1C (centres undefined)	70.8µM*	-1.0%	6.3%	29.9µM*
